# Measured values reported in PubChem BioAssay.
# The source made the active and inactive calls.
# Legend:
# [1] = small molecules captured by biotinylated probe aFSTL3 – biochemical, small-molecule microarray, fluorescence 635/667, stem cell growth factor project, primary screen (AID 1064); details: higher = more signal;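 also: measures binding of the biotinylated anti-FSTL3 antibody to printed compounds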
# [2] = binders from COS7 lysate, DM2A8 probe, primary screen, torsin A project, cell lysate, small-molecule microarray, fluorescence 635/667 (AID 1065); details: higher = more signal, COS7 lysate expressing mutant human TOR1A
# [3] = small molecules captured by biotinylated probe aFGF2 – biochemical, small-molecule microarray, fluorescence 635/667, stem cell growth factor project, primary screen (AID 1067); details: higher = more signal;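 also: measures binding of biotinylated aFGF2 protein to printed compounds on slides; z-score merges feature fluorescence and signal-to-noise across triplicate slides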
# [4] = small molecules captured by biotinylated probe aFGF10 – biochemical, small-molecule microarray, fluorescence 635/667, stem cell growth factor project, primary screen (AID 1071); details: higher = more signal;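 also: score merges 667 nm spot intensity and signal to noise from triplicate slides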
# [5] = molecular target: Neurogenic locus notch homolog protein 2 (Homo sapiens) (UniProt Q04721); experiment: small molecules binding Notch2 protein – biochemical, small-molecule microarray, 635 nm fluorescence, stem cell growth factors, primary screen (AID 1073); details: higher = more signal
# [6] = molecular target: Pro-neuregulin-1, membrane-bound isoform (Homo sapiens) (UniProt Q02297); experiment: small molecules binding neuregulin-1 protein – biochemical, small-molecule microarray, fluorescence 635/667, psychiatric disease protein project, primary screen (AID 1075); details: NRG1 binding, 635 nm fluorescence, higher = more signal;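 also: score combines 667 nm spot fluorescence with signal to noise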
# Pro-neuregulin-1, membrane-bound isoform (Homo sapiens), sequence (Q02297 whole entry, looked up, the tested form may be a part, canonical isoform): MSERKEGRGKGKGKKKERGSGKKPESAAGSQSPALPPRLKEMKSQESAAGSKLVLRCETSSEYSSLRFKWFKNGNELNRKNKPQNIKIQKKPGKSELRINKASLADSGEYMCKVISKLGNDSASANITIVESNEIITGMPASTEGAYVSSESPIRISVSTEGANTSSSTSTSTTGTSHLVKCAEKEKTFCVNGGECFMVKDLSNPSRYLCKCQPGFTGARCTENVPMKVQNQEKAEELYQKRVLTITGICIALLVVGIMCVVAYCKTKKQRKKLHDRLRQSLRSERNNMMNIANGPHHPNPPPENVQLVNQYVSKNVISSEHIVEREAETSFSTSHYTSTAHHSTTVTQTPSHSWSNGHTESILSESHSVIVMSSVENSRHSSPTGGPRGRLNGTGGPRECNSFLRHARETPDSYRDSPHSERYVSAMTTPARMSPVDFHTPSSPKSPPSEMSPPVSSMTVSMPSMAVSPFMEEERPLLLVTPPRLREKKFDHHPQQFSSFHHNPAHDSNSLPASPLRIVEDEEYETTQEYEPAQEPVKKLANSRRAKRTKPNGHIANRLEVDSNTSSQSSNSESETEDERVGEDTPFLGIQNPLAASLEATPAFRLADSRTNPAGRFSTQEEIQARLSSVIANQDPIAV
# [7] = test system: Neuregulin-1 EGF-like domain; experiment: small molecules binding NRG1 EGF domain – biochemical, small-molecule microarray, 635 nm fluorescence, primary screen (AID 1081); details: higher = more signal;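 also: binding of the protein to compounds printed on small-molecule microarray slides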
# [8] = FRG1 expression reporter modulators in myotubes – cell-based, C2C12 myotubes, firefly/Renilla luciferase, luminescence, FRG1 inhibition for FSHD, primary screen (AID 1084); details: FRG1 promoter luciferase, higher = more signal, called active from +8 up or from −8 down
# [9] = small molecules captured by biotinylated probe aFST – biochemical, small-molecule microarray, fluorescence 635/667, stem cell growth factor project, primary screen (AID 1086); details: higher = more signal;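 also: score merges 667 nm fluorescence with signal-to-noise of each printed compound spot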
# [10] = binders of probe aHhip on microarray, primary screen, stem cell growth factor project, biochemical, small-molecule microarray, fluorescence 635/667 (AID 1087); details: higher = more signal;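 also: score merges spot fluorescence at 667nm with spot signal to noise ratio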
# [11] = test system: PRMT1 (protein arginine N-methyltransferase 1); experiment: small molecules binding arginine methyltransferase PRMT1 – biochemical, small-molecule microarray, 635 nm fluorescence, primary screen (AID 1088); details: higher = more signal;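 also: binding of Prmt1 protein to compounds spotted on small-molecule microarray slides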
# [12] = growth effects on S. cerevisiae YJM789 – YJM789 clinical isolate, OD600, 24 h, basal, primary screen (AID 1089); details: higher = more signal, called active from +8 up or from −8 down;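 also: growth of clinical yeast isolate S. cerevisiae YJM 789 seeded 1000 cells per well; test concentration not given here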
# [13] = S. pombe growth modifiers, basal conditions – strain 972, OD600, 24 h, no modulator, primary screen (AID 1090);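 also: basal condition with compound alone and no growth modifier present; test concentration not given here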; details: S. pombe 972 growth, higher = more signal, called active from +8 up or from −8 down
# [14] = budding yeast growth modifiers under rapamycin – strain BY4716, OD600, 96 h, primary screen (AID 1091); also: test concentration not given here; details: S. cerevisiae BY4716 + rapamycin, higher = more signal, called active from +8 up or from −8 down
# [15] = molecular target: Torsin-1A-interacting protein 2 (Homo sapiens) (UniProt Q8NFQ8); experiment: small molecules binding lysate-expressed LULL1 – cell lysate, human LULL1 lysate, 635/667 nm fluorescence, primary screen (AID 1092); details: small-molecule microarray, hLULL1 lysate binding, 635 nm fluorescence; higher = more signal;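 also: probe is lysate of COS7 cells overexpressing human LULL1; score merges per-feature 667 nm fluorescence with signal-to-noise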
# Torsin-1A-interacting protein 2 (Homo sapiens), sequence (Q8NFQ8 whole entry, looked up): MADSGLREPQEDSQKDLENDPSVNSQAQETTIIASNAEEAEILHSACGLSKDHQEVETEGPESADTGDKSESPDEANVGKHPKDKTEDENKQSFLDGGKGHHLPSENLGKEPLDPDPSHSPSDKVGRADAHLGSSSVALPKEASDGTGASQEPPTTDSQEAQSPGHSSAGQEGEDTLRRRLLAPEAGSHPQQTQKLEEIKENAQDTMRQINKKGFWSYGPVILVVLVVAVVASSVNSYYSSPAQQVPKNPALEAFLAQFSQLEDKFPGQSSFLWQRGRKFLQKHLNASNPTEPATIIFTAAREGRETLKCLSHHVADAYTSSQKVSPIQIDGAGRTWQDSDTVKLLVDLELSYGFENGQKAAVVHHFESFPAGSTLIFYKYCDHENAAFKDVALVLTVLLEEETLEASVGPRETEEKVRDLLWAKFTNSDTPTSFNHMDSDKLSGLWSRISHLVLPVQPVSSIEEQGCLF
# [16] = optical density change of DRC41 E. coli – strain DRC41, OD650, 24 h, E. coli filamentation project, primary screen (AID 1093);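 also: MC1000 strain lacking acrAB efflux and sulA so SOS filamentation is blocked; test concentration not given here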; details: E. coli DRC41 growth, higher = more signal, called active from +8 up or from −8 down
# [17] = probe aLefty2 binding to arrayed compounds – biochemical, biotinylated probe, 635/667 nm fluorescence, primary screen (AID 1094); details: small-molecule microarray, higher = more signal;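 also: score merges spot fluorescence near 667 nm with spot signal-to-noise ratio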
# [18] = test system: Noggin (protein binding on small-molecule microarray); experiment: small molecules binding Noggin protein – biochemical, 635/667 nm fluorescence, primary screen (AID 1095); details: 635 nm fluorescence, higher = more signal;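 also: score merges 667 nm feature fluorescence with signal to noise over triplicate slides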
# [19] = molecular target: Neurogenic locus notch homolog protein 3 (Homo sapiens) (UniProt Q9UM47); experiment: small molecules binding NOTCH3 protein – biochemical, 635/667 nm fluorescence, primary screen (AID 1096); details: small-molecule microarray, 635 nm fluorescence, higher = more signal
# Neurogenic locus notch homolog protein 3 (Homo sapiens), sequence (Q9UM47 whole entry, looked up): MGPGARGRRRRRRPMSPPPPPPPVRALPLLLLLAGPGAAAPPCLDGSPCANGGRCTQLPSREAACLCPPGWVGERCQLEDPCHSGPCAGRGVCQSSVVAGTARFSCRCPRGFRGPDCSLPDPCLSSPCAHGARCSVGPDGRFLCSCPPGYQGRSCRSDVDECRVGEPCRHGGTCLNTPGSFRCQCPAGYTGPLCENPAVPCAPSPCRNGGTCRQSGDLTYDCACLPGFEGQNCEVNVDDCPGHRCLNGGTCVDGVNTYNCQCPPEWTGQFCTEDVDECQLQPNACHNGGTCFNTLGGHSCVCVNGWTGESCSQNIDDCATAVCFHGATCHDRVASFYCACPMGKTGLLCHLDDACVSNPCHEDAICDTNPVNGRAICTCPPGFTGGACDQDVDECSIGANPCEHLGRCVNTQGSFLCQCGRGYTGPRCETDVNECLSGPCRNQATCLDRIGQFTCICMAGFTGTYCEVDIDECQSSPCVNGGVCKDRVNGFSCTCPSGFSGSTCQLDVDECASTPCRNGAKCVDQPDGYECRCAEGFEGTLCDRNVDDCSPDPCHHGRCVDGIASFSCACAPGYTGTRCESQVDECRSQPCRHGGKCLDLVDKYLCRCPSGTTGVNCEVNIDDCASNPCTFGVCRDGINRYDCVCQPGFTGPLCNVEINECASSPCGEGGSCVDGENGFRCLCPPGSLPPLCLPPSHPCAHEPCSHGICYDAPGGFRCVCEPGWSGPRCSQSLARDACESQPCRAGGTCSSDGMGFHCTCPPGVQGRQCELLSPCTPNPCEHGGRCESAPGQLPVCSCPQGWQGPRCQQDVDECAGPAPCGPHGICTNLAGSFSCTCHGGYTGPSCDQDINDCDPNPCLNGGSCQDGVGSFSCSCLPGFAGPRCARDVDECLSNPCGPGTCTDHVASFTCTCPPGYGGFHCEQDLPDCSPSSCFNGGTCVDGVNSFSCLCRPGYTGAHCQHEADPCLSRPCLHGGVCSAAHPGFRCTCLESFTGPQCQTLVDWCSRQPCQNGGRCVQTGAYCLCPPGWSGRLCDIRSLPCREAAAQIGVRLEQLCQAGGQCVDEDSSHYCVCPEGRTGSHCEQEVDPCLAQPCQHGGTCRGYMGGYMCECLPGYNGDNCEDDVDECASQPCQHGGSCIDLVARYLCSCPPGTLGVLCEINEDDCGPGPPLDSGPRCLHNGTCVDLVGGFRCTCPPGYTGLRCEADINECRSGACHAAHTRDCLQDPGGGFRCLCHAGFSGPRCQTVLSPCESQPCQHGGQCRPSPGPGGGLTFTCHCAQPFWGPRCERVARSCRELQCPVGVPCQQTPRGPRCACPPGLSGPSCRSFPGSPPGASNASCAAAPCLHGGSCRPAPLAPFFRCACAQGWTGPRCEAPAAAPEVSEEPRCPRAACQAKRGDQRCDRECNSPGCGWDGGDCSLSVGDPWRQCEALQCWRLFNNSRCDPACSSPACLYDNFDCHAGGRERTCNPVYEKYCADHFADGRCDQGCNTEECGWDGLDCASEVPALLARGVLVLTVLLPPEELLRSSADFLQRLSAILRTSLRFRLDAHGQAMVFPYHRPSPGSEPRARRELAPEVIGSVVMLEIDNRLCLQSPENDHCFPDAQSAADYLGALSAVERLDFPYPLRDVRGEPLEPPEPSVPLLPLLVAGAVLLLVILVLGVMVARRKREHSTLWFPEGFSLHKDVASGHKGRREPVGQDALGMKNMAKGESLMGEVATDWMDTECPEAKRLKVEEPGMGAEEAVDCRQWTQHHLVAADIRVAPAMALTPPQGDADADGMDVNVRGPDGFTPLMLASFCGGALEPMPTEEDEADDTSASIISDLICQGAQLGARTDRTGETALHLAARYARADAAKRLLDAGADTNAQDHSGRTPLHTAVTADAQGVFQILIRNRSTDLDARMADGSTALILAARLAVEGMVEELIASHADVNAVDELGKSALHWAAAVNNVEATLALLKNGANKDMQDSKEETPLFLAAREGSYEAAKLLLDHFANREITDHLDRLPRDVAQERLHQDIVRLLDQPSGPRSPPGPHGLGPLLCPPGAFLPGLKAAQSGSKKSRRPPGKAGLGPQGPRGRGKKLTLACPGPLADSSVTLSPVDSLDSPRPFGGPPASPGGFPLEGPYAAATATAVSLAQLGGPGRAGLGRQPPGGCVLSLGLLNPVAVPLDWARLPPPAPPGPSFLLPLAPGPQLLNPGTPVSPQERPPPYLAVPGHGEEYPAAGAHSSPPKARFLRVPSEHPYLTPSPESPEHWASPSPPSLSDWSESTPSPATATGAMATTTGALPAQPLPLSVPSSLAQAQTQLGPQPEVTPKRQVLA
# [20] = probe aEGFR binding to arrayed compounds – biochemical, biotinylated probe, 635/667 nm fluorescence, primary screen (AID 1097); details: small-molecule microarray, higher = more signal;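 also: probe is a biotinylated anti-EGFR antibody binding compounds printed on slides; score combines fluorescence near 667 nm and signal to noise of each spot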
SMILES,composite z-score [1],composite z-score [2],composite z-score [3],composite z-score [4],composite z-score [5],composite z-score [6],composite z-score [7],z-score [8],composite z-score [9],composite z-score [10],composite z-score [11],z-score [12],z-score [13],z-score [14],composite z-score [15],z-score [16],composite z-score [17],composite z-score [18],composite z-score [19],composite z-score [20]
CC(C)C(=C=CC[C@H](O)c1ccc(OCCO)cc1)C[C@H](O)COCc1ccccc1,-0.254,1.75,-0.128,0.411,-0.438,0.639,1.09,-1.37 (inactive),-0.0173,-0.0994,1.23,1.09 (inactive),-2.45 (inactive),-0.668 (inactive),1.76,0.775 (inactive),-0.119,1.51,0.229,-0.166
COc1ccc([Si](C)(C)[C@@H]2[C@@H](CC(=O)N3CCC[C@H]3CO)O[C@]3(C(=O)N(Cc4ccc(N5CCC5=O)cc4)c4ccccc43)[C@H]2C)cc1,-0.142,0.783,-0.071,0.66,0.747,0.583,1.07,-1.17 (inactive),0.187,0.245,1.55,-0.556 (inactive),-0.228 (inactive),-0.69 (inactive),2.12,0.673 (inactive),-0.166,1.16,0.708,0.0408
COC(=O)C1=CC(CCCO)=CC(C2CC2)N(Cc2cc3c(cc2Br)OCO3)C=C1C(=O)OC (stereo not given),1.74,2.08,-0.0656,-0.435,0.728,2.22,1.3,-0.0234 (inactive),0.796,-0.0645,1.54,-1.04 (inactive),-2.22 (inactive),-1.23 (inactive),3,-0.741 (inactive),0.392,-0.705,0.647,0.0821
C=CCC(OC(C)=O)[C@@H]1[C@@H](N(Cc2cc3ccccc3o2)C(=O)c2ccc(-c3ccccc3)cc2)c2cc(OCCCO)ccc2N1C(=O)c1ccc(-c2ccccc2)cc1 (stereo not given in full),0.218,-0.352,-0.0985,0.0925,0.11,-0.196,-0.714,-1.24 (inactive),0.105,-0.0994,-0.527,1.13 (inactive),0.0977 (inactive),1.38 (inactive),0.94,1.95 (inactive),0.0711,-0.397,-0.402,-0.0444
O=C(O)[C@H]1C[C@H]2C(=O)NCC(=O)N2[C@H]1c1cccc(OCCO)c1,2.86,0.942,0.0568,-0.213,0.29,1.41,0.986,5.62 (inactive),1.98,0.745,1.23,-1.63 (inactive),-2.01 (inactive),-1.11 (inactive),1.51,2.5 (inactive),0.0889,0.0133,0.446,0.108
C=C(/C(=C/C[C@H](OC(=O)c1ccncc1)c1cccc(OCCO)c1)c1cc(C(=O)OC)ccc1OC)C(C)C,-0.0743,1.66,-0.113,0.382,0.191,-0.389,0.73,-1.23 (inactive),-0.179,-0.0631,1.26,0.195 (inactive),-0.382 (inactive),0.947 (inactive),1.23,1.22 (inactive),-0.192,0.126,0.436,-0.112
C=CC[C@@]1(C(=O)NCc2ccccc2)N=C(c2ccc(OCCCO)cc2)O[C@@H]1c1ccccc1,1.17,0.945,-0.0778,-0.523,-0.347,1.61,0.845,-2.56 (inactive),0.3,-0.191,1.29,-2.54 (inactive),-4.81 (inactive),12.3 (active),3.19,2.92 (inactive),0.195,-0.469,0.311,-0.147
O=C1O[C@H](c2ccccc2)[C@H](c2ccccc2)N2[C@H]1[C@@H](C(=O)Nc1nc3ccccc3s1)[C@]1(C(=O)Nc3ccc(C#CCCO)cc31)[C@H]2c1ccccc1OCCO,-0.246,1.25,-0.038,0.502,1.35,1.69,1.06,-1.51 (inactive),0.599,0.0757,1.47,0.764 (inactive),-1.98 (inactive),2.62 (inactive),2.85,2.96 (inactive),0.0459,0.244,0.912,0.0381
C=C(C(=O)CC[C@@H](OC(C)=O)c1ccccc1OCCO)C(C)C,-0.354,-0.363,-0.133,0.664,-0.553,-0.267,-0.29,-2.13 (inactive),-0.575,-0.0994,0.526,-6.28 (inactive),-20.5 (active),-2.44 (inactive),-0.0719,1.27 (inactive),-0.2,-0.0776,0.232,-0.249
COCCCNC(=O)[C@@]1(Cc2ccccc2CN=[N+]=[N-])COC(c2ccc(OCCCO)cc2)=N1,1.14,1.3,0.302,1.07,1.28,1.84,1.28,-2.53 (inactive),0.934,-0.277,1.54,1.14 (inactive),-2.56 (inactive),0.0898 (inactive),3.17,2.36 (inactive),0.374,-0.434,0.964,0.294
NC(=O)N1C(=O)C2C(C1=O)C1C=C(c3ccc(CO)cc3)C2C(C2CC2)N1Cc1cc2c(cc1Br)OCO2 (stereo not given),0.567,0.778,-0.105,-0.277,-0.204,0.976,0.887,-2.01 (inactive),0.0417,-0.0237,0.364,-0.779 (inactive),-3.29 (inactive),-1.32 (inactive),1.86,1.19 (inactive),0.0834,0.176,0.623,-0.0975
CC(C)C[C@@H]1NC(=O)[C@@]23C(=O)N[C@@H](Cc4ccccc4)C2[C@H](C)[C@@]2(C)O[C@H]2C3/C=C/C/C=C\CNC(=O)[C@H](Cc2ccccc2)NC1=O (stereo not given in full),-0.215,-0.215,-0.101,-0.0045,0.245,0.974,0.897,0.259 (inactive),0.0017,0.03,0.911,-0.664 (inactive),-19.9 (active),-0.602 (inactive),0.574,2.08 (inactive),-0.202,0.404,0.414,-0.0671
CC(C)CNC(=O)[C@@H]1c2ccccc2C(=O)N(Cc2ccc(OC(F)(F)F)cc2)[C@H]1c1ccc(CO)cc1,-0.0768,0.849,-0.0095,0.34,0.988,1.15,1.21,-2.61 (inactive),0.941,-0.206,1.54,-1.87 (inactive),-2.91 (inactive),-1.06 (inactive),3.01,3.96 (inactive),-0.0329,1.3,1.04,0.0378
NCCCCCNC(=O)[C@H]1C[C@H]2C(=O)NCC(=O)N2[C@H]1c1ccc(O)cc1,-0.136,2.22,-0.113,0.847,0.775,1.3,1.22,1.51 (inactive),0.106,0.154,1.55,0.535 (inactive),-1.08 (inactive),1.11 (inactive),2.16,1.1 (inactive),-0.0424,1.86,0.906,0.186
CC(C)(C)OC(=O)CC[C@]1(C(=O)NCc2ccccc2)N=C(c2ccc(OCCCO)cc2)O[C@H]1c1ccccc1N=[N+]=[N-],1.4,1.11,0.231,0.907,1.65,1.91,1.26,1.14 (inactive),1.62,-0.248,1.55,-0.182 (inactive),-0.654 (inactive),2.97 (inactive),3.41,0.876 (inactive),0.782,1.69,1.02,0.593
C=C(COC)C(=O)CC[C@H](OC(=O)c1ccccc1-c1ccccc1C(=O)O)c1ccccc1OCCO,0.181,0.607,-0.129,0.247,-0.453,0.867,0.761,-0.621 (inactive),-0.0824,-0.16,1.56,-0.0355 (inactive),-1.37 (inactive),-1.08 (inactive),1.13,1.4 (inactive),-0.235,0.877,0.385,-0.155
[N-]=[N+]=Nc1ccccc1[C@H]1OC(c2ccc(OCCCO)cc2)=N[C@@]1(Cc1ccccc1)C(N)=O,1.28,1.6,0.317,0.988,1.42,1.14,1.13,-0.191 (inactive),1.42,0.0053,1.55,2.87 (inactive),-1.11 (inactive),-0.321 (inactive),2.62,1.6 (inactive),0.789,0.49,1.09,0.441
O=C(NCc1ccccc1)[C@@H]1c2ccccc2C(=O)N(Cc2ccccc2Cl)[C@H]1c1ccc(CO)cc1,0.389,0.658,0.0139,0.124,1.21,0.887,1.25,-2.93 (inactive),0.893,0.0623,1.41,-0.21 (inactive),-1.82 (inactive),-1.49 (inactive),2.69,2.1 (inactive),0.054,1.17,1.05,0.103
CO[C@H]1O[C@H](CO)[C@@H](OC(=O)Nc2ccccc2)[C@H](OC(=O)Nc2ccc3c(c2)OCO3)[C@H]1OC(=O)Nc1ccc2c(c1)OCO2,0.381,0.45,0.128,0.7,1.29,1.61,1.23,4.5 (inactive),0.29,-0.175,1.56,0.648 (inactive),0.494 (inactive),2.28 (inactive),2.8,2.75 (inactive),0.0789,0.128,1.06,-0.0527
COc1ccc([Si](C)(C)[C@@H]2[C@@H](CCn3cc([C@H](O)c4ccccc4)nn3)O[C@]3(C(=O)N(C)c4c(Br)cc(C)cc43)[C@H]2C)cc1,0.114,0.301,-0.116,-0.246,-0.802,-0.115,-0.288,-2.54 (inactive),-0.43,0.154,-0.0221,-2.54 (inactive),-0.793 (inactive),0.406 (inactive),0.215,2.87 (inactive),-0.0295,0.0639,-0.707,0.0089
